Many of the other results were omitted from the sample, so hits are more common in it than they were.
Shiga toxin inh – inhibitors of Shiga toxin in Vero cells. Vero cells, Shiga toxin protein synthesis inhibition reporter. inhibition, % at 38.7 µM. actives 9.2% (n = 290,000). AID 2315; in the data active = inhibition mostly above about 28%, no sharp cut-off; inactive = mostly below about 43%
Cycloheximide cs – counter-screen hit for Shiga toxin inhibitors, cycloheximide. actives 12% (n = 300,000). cell reporter, cycloheximide protein synthesis inhibition counterscreen. AID 2314. max response, %; in the data active = max response mostly above about 13%, no sharp cut-off; inactive = mostly below about 14%; note: read at 38.3 µM for the half of the compounds with a filed dose
Giardia FBPA inh – Giardia lamblia aldolase inhibition. A8B2U2. purified Giardia FBPA. Potency, µM (series often up to 59.6 µM), hits mostly inhibitors. actives 0.71% (n = 290,000); note: nearly all actives have a fitted effect of over 55% in size
Target sequence (A8B2U2 whole entry, looked up): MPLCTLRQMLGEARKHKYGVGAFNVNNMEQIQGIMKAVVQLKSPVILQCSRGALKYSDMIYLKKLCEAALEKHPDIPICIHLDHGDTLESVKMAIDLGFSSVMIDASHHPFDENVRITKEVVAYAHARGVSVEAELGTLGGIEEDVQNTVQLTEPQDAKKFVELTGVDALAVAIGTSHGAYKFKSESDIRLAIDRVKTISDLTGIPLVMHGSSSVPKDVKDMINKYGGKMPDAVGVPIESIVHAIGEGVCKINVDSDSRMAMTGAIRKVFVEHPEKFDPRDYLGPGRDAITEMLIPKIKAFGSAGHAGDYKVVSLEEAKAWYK
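Giardia FBPA (40 nM reagent) was preincubated 10 min at RT with compound (up to 57.5 uM final), then substrate plus GAPDH/TPI/NAD/arsenate coupling system with diaphorase/resazurin was added; resorufin fluorescence (525/598 nm) was read after 20 min.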
LmPK inh – inhibitors of Leishmania mexicana pyruvate kinase; Q27686; purified LmPK, Kinase-Glo ATP luminescence, 1 h; Potency, µM (highest dose often 57.5 µM), actives largely listed as inhibitors; actives 0.37% (n = 290,000); AID 1721
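Screened at intermediate enzyme activity to detect both inhibitors and activators: LmPK at 0.1 nM, with a 0.5 nM enzyme column as activation reference. PEP 0.5 mM, ADP 0.1 mM; ATP detected by luminescence after 1 h.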
RE007 growth inh – less growth of the S. pombe RE007 Vpr strain; actives 0.21% (n = 360,000); S. pombe RE007 Vpr strain, BacTiter-Glo ATP luminescence, 24 h; AID 651644; Potency, µM (top dose mostly 92.2 µM), usual class: inhibitors; active = well fitted falling curve with a large enough effect; inconclusive = small, poorly fitted or top-dose-only effect; inactive = no such curve, though single readings can be large or run the other way; note: nearly all actives have a fitted effect of over 50% in size
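Fission yeast RE007 carrying one integrated HIV-1 vpr copy, seeded at OD 0.01 in PMG+AL medium with 23 nL pinned compound. Grown 24 h at 30 degrees; viability read by BacTiter-Glo luminescence after 5 min.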
TbPYK inhibitor – T. brucei pyruvate kinase inhibition; Potency, µM (series often up to 76.8 µM), actives largely listed as inhibitors; Q57TT1; TbPYK enzyme, Kinase-Glo Plus ATP luminescence, 45 min; AID 624173; actives 0.12% (n = 410,000); note: nearly all actives have a fitted effect of over 50% in size
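Quantitative HTS: titrated library compounds versus trypanosomal pyruvate kinase in TEA buffer (pH 7.2) containing KCl, MgCl2, BSA and Tween-20. Reactions were initiated with ADP, 130 uM final. Kinase-Glo Plus luminescence was read after 45 min at RT.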
A number is an active result; i = inactive; ? = inconclusive; nt = not tested or not shown; + = active, no number. Unless noted, calls come from the whole dose curve; as a rule, active = well fitted curve in the direction sought with a large enough effect; inconclusive = small, poorly fitted or top-dose-only effect, or another doubt; inactive = no such curve, though single readings can be large; an effect the other way counts as inactive or inconclusive.

SMILES	Shiga toxin inh	Cycloheximide cs	Giardia FBPA inh	LmPK inh	RE007 growth inh	TbPYK inhibitor
O=C(NC1CCCCCC1)c1ccc(CS(=O)(=O)Cc2ccc(F)cc2)o1	40	22	nt	i	i	i
Cc1cccc(-n2cnc3cc(C(=O)N4CCCCC4)ccc32)c1	99.6	40.5	i	i	i	i
CSc1nc(N)c(NC(=O)c2ccc(Br)o2)c(=O)[nH]1	i	i	nt	i	i	i
O=C(c1ccccc1)N1CCN(CCc2ccncc2)CC1	nt	nt	nt	nt	nt	i
Cn1cccc1C(=O)N1CCC2(CCCN(c3ccccc3)C2)CC1	nt	nt	i	nt	nt	i
CCN1CCN(c2ccc(Nc3ccnc4ccccc34)cc2)CC1	nt	nt	nt	nt	i	i
CCCCOc1ccccc1C1NC(=O)CCC1[N+](=O)[O-] (stereo unspecified)	i	i	?	i	i	i
CC(C)(C)NC(=O)Nc1ccc(Br)cc1	83	39	i	i	i	i
Cc1ccc(C2=Nc3ccccc3N=C(c3ccc(F)cc3)C2)c(O)c1	nt	nt	nt	nt	nt	i
COC(=O)c1ccc(-c2nc(O)c(C)s2)cc1	i	i	i	i	i	i
CCN(CC)C(=O)c1cc([N+](=O)[O-])cc2c1-c1ccc([N+](=O)[O-])cc1C2=C(C#N)C#N	i	i	7.1µM	i	i	i
CC12CCCCC1(O)[N+](=O)C1=C(CCCC1)N2[O-] (stereo unspecified)	i	15	?	i	i	i
Cc1cccc(C(=O)n2nc(-c3ccco3)nc2NCc2ccccc2)c1	nt	nt	nt	nt	nt	i
CN(C)c1nc(-c2ccccc2)ns1	130	33	i	i	i	i
CCOC(=O)C1=CCN(S(=O)(=O)c2ccc(C)cc2)C1c1cccc(Cl)c1 (stereo unspecified)	nt	nt	nt	nt	i	i
NS(=O)(=O)c1cccc(NC(=S)NC(=O)C23CC4CC(CC(C4)C2)C3)c1	66.0	23.1	i	i	i	i
CN(C)c1ccc(/C=C/c2ccncc2)cc1	68	32	i	i	i	i
C/C(=N\N=c1/sc2ccccc2n1C)c1ccc(N2CCOCC2)cc1	i	22.2	i	i	i	i
CCOC(=O)c1nn(-c2ccc(F)cc2)c(=O)c2c(N)scc12	i	19	i	i	i	i
CCc1ccc(C2=NNC(=Nc3c(C)n(C)n(-c4ccccc4)c3=O)SC2)cc1	i	i	i	i	i	i
CCCN=C(C)c1c(-c2ccccc2)[nH]n(-c2nc3ccccc3s2)c1=O	i	i	i	i	i	i
CCCNC(=O)NCCC12CC3CC(CC(C3)C1)C2	64.9	44.8	i	i	i	i
O=C(Nc1ccc(Cl)cc1)NC1CCCCC1	i	38	i	i	i	i
CCSc1nnc(NC(=O)c2c(C)noc2C)s1	i	16	i	i	i	i
COc1ccc(C(=O)Oc2c(Sc3ccc(Cl)cc3)c(C)nn2C(C)(C)C)cc1OC	nt	nt	nt	nt	nt	i
SMILES	Shiga toxin inh	Cycloheximide cs	Giardia FBPA inh	LmPK inh	RE007 growth inh	TbPYK inhibitor
CCOC(=O)c1nn(-c2ccc(C)cc2)c(=O)c2c(N)scc12	i	i	?	i	i	i
O=[N+]([O-])c1ccc(O)c(C=Nc2ccc3c(c2)OCCO3)c1	108	112	i	i	i	i
CC(=O)NNC(=S)NC(=O)c1ccccc1	i	i	?	i	i	i
CCN(c1cccc(C)c1)C(C(=O)Nc1ccc(OC)cc1)c1cc2c(cc1[N+](=O)[O-])OCO2 (stereo unspecified)	i	11	i	i	i	i
CN(CC(=O)NC(=O)NCc1ccccc1)Cc1ccc(Cl)c(Cl)c1	i	i	i	i	?	i
Cc1cc(-c2ccncc2)n2ncc(-c3ccccc3)c2n1	nt	nt	nt	nt	i	i
O=C(Nc1cccc(S(=O)(=O)N2CCOCC2)c1)c1ccccn1	i	i	i	i	i	i
O=[N+]([O-])c1ccc(N2CCN(c3ccccc3O)CC2)c(Cl)c1	133.1	47.7	?	i	?	i
Cc1ccc2cc(/C=N/NC(=O)[C@H]3C[C@@H]3c3ccccc3)c(Cl)nc2c1	i	15.9	i	i	i	i
Cc1ccc(N2CCN(c3ccc(C)cc3)C(CC(=O)O)C2=O)cc1 (stereo unspecified)	i	9.2	i	i	i	i
O=C(O)CC/C(=N/NC(=O)c1cn(-c2ccccc2)nc1-c1ccccc1)C(=O)O	i	i	i	i	i	i
Cc1ccc2nc(-c3ccc(NS(=O)(=O)c4ccccc4)cc3)sc2c1	+	29	i	i	i	i
CC1(C)Cc2c(C#N)c(N)n(-c3ccccc3)c(=S)c2CO1	i	i	i	i	i	i
O=C(COc1ccc([N+](=O)[O-])cc1Cl)NCC1CCCO1 (stereo unspecified)	46	16	i	i	i	i
COc1cc(C)c(CN2CCN(CC(=O)Nc3ccccc3C(=O)NC3CC3)CC2)cc1OC	nt	nt	nt	nt	i	i
CCOC(=O)c1noc2ncnc(N3CCN(c4ccccc4OC)CC3)c12	nt	nt	nt	nt	nt	i
COc1ccc(C(=O)Oc2cccc3cccnc23)cc1[N+](=O)[O-]	i	i	i	i	63.1µM	i
Cc1ccc(-n2nc3ccc(N)cc3n2)cc1C	nt	44	i	i	?	i
COc1ccc(C(=O)Oc2cccc3cccnc23)cc1S(=O)(=O)N1CCOCC1	i	i	i	i	31.6µM	i
Cc1c(-c2ccccc2)c(=O)oc2cc(O)ccc12	i	i	i	i	i	i
COc1cc(NC(=O)CCc2c(C)nc3c(-c4ccc(F)cc4)c(C)nn3c2C)cc(OC)c1OC	nt	nt	nt	nt	nt	i
O=C(Cc1ccccc1)NS(=O)(=O)c1ccccc1	nt	nt	nt	nt	i	i
CN(C)S(=O)(=O)c1cccc(NC(=S)NC23CC4CC(CC(C4)C2)C3)c1	i	i	nt	i	i	i
